# Data from the supplement of paper PMC3334620.
# Whole data set: some 33,000 sequences, median “E-score (-0.5 to 0.5)” near -0.032, cut for the highest 2% near 0.36. Only a selection was taken, and the highest values are over-represented in it overall.
# Target: T1, Sko1 (UniProt Q02100)
# T1 sequence: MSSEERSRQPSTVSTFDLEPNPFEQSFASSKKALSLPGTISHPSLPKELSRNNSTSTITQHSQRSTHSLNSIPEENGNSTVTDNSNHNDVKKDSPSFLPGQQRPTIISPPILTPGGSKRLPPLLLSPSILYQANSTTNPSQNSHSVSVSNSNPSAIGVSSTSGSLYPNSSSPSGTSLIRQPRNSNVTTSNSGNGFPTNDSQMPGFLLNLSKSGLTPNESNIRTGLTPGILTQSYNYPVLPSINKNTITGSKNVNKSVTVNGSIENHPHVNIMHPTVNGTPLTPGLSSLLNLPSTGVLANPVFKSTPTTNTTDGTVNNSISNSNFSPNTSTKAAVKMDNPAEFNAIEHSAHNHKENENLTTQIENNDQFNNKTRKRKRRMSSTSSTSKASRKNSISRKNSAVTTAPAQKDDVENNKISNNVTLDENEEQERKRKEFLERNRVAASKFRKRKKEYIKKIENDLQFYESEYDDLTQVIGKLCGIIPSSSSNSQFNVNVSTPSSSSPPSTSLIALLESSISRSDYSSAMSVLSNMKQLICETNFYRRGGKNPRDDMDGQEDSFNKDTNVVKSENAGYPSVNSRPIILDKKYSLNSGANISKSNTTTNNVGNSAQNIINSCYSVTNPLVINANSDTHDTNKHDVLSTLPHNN
# Assay: PBM E-score (8-mer binding enrichment) (E-score (-0.5 to 0.5)); higher = stronger / more preferred TF binding
# Settings: protein concentration: 200 nM; construct: GST-full length
# Protocol: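 Universal 'all 10-mer' protein binding microarrays (Agilent AMADID 015681) probed with GST-tagged S. cerevisiae TFs (full-length or DBD) made by in vitro transcription/translation (PURExpress), about 100-200 nM. Bound TF was detected with fluorescent anti-GST. Each ungapped 8-mer (which stands for itself and its reverse complement) is scored by the PBM enrichment score (E-score), a modified Wilcoxon-Mann-Whitney statistic from -0.5 to +0.5, computed with the Universal PBM Analysis Suite. Scale: above 0.35 generally sequence-specific binding.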
row,Sequence,PBM E-score
1,ACGTGCGG,0.308
2,CGAAGAAG,0.0371
3,GACTCACC,-0.118
4,ACGCGTCT,0.192
5,CACGTATA,0.431
6,GTAGGCTA,0.0728
7,CTCCTTGA,-0.159
8,AACGCAAG,0.0717
9,GCGGTCTA,0.0211
10,GCGCAACC,-0.162
11,AGACAGTA,0.0897
12,ACCACAGC,-0.195
13,GGTCGTGA,0.0516
14,AGACATAA,0.0234
15,ACGTACCC,0.435
16,CGAGCACA,-0.00253
17,AATAATCT,0.125
18,ACACGTAA,0.472
19,GCGTATCC,0.142
20,CTTACGGA,0.0115
21,CACGTTAG,0.2
22,ATGTCCAC,0.116
23,ACATCATA,0.425
24,CCCTCATC,-0.29
25,CTGACGCA,0.403

row,Sequence,PBM E-score
1,GATGACCA,0.0721
2,CGTATTTC,0.367
3,ATGATGAG,0.275
4,ACGTAGTA,0.446
5,ACTACGGA,-0.036
6,ACGACGCA,0.334
7,GCTTGCTA,-0.191
8,CCGTTTTA,-0.00533
9,CGCGGAAC,-0.165
10,GAGACCGC,-0.32
11,GCTAGCCC,-0.26
12,GAACACAC,-0.0651
13,GTGATCAA,0.189
14,ATGTCAAT,0.226
15,AATCGTCC,0.0937
16,CACACGGA,-0.167
17,ACACTACA,0.167
18,ACGTCGAC,0.385
19,CAGGTAAC,-0.118
20,ATGACGAA,0.488
21,AAATTACT,0.196
22,GCTACGCA,0.294
23,AAACACGA,0.163
24,CATACGTC,0.466
25,CTAAGATA,-0.023

row,Sequence,PBM E-score
1,AGTCATCA,-0.103
2,ATATCAAC,0.141
3,ATCATCAC,0.334
4,GCGCGTTA,0.0431
5,ACGTAAAG,0.461
6,AACACGAA,0.187
7,AAACACGT,0.413
8,ACGTATGC,0.458
9,CCGTGTTC,-0.0799
10,AGCCGGAG,0.0107
11,CTCCAAGA,-0.189
12,GCACTGCA,0.0142
13,GTACGGCA,0.0279
14,CTGATGTA,0.255
15,ATACGTAG,0.471
16,AGGGGAGC,-0.294
17,AGAAACTG,0.0191
18,GCTCGTAA,0.231
19,CCGTCACA,0.163
20,CCCAGCGC,-0.229
21,ACCCACGC,-0.0576
22,CCGTGTGA,-0.0471
23,AGGAGATC,-0.214
24,ACGTAGTG,0.452
25,GACGTAAC,0.467

row,Sequence,PBM E-score
1,ACGTGTAG,0.367
2,CGTGTGGC,0.152
3,AGTCAGAA,-0.0299
4,GACTCTGA,-0.104
5,TACGCAAA,0.415
6,CGTTACGC,0.362
7,ACCATACT,-0.0266
8,AGCGAAGC,-0.0755
9,ATTCGAAG,0.0402
10,GGGCCAGA,-0.278
11,CCTTTACG,0.278
12,AGACGTCA,0.484
13,CACGTGAA,0.319
14,CCTACGCG,0.117
15,CTAGAAGA,0.0318
16,ACGCAGAC,0.0967
17,AGTCGTCA,0.37
18,CCGTAGGC,-0.293
19,ACATCATC,0.43
20,ACACGTAC,0.419
21,ATACATCC,0.0616
22,ACACGTCC,0.214
23,TCCTTGCA,-0.292
24,TAGCGCGA,-0.0664
25,CAGCTGAC,0.0244

row,Sequence,PBM E-score
1,CTTAGGTC,0.0974
2,CAACGTAG,0.354
3,AATACGCC,0.198
4,GTCGTATA,0.269
5,GTCATTGA,0.416
6,CGCGTAGA,0.0669
7,ACCTACGG,-0.217
8,GTGGCGTA,0.325
9,ACCTACGT,0.444
10,AACCGCTT,-0.113
11,CGCAAGCA,0.0501
12,GTCATATA,0.373
13,CGTAATGC,0.454
14,AGTCTTAA,-0.164
15,AACATACG,0.387
16,AAATGATA,0.266
17,AAACGTCG,0.238
18,GACCTAGA,0.0106
19,CCGTTTAA,-0.0451
20,CATTACGA,0.398
21,AAAACAGA,0.112
22,AAGGTTTA,-0.0389
23,CTGACGGA,0.0532
24,CTACGCAC,0.315
25,TAGTTACA,0.0798

row,Sequence,PBM E-score
1,ACGTCTAC,0.368
2,AGGCAATG,0.00123
3,GAATGACA,0.249
4,GCGTTATA,0.194
5,CGATGGAA,0.106
6,TTACATAA,0.407
7,GGGCTAAA,-0.182
8,ACCGTATG,0.105
9,CATCTCGC,-0.129
10,AGGTCAAT,0.0656
11,AAGTCCAA,0.0276
12,ACACGTAG,0.433
13,ACGAGTCC,-0.0325
14,CGAGTATA,-0.0254
15,AATCTGCC,-0.0515
16,CGCCTGAC,0.0438
17,CGATTGTC,0.0842
18,CGAGCACG,0.0337
19,CCGTATAA,0.0514
20,AATCTCAC,-0.0325
21,AAGTGACC,-0.141
22,AGTTGGTG,-0.0352
23,GGCGTATA,0.148
24,GAGATCCC,-0.171
25,ACGTCAGG,0.457

row,Sequence,PBM E-score
1,CGTGTGGA,0.00704
2,GCATCAGA,0.113
3,AATGACCA,0.0136
4,CCACGCAG,0.057
5,GGAAGCTA,-0.135
6,AAATGGTG,0.0316
7,ACGTTTTA,0.364
8,ACCCACGA,-0.0425
9,CCGTAGAG,-0.258
10,ATATTACA,0.175
11,GCGTTTTA,0.125
12,AAGTCAGT,-0.0135
13,AATACGCT,0.186
14,ACGACGTC,0.367
15,GTCGTAAC,0.267
16,ACAACGTA,0.416
17,AGGGTACT,-0.236
18,CCGTCATA,0.368
19,CCACGTCG,0.168
20,AAGTAGCT,0.0695
21,ATGAAATG,-0.059
22,GCGATGAA,-0.0296
23,CACGTGCA,0.329
